Assay results reported in PubChem BioAssay (NCATS).
Records with an inconclusive call do not appear. Active and inactive are the calls of the source. Calls follow the shape of the dose curve; as a rule, active = well fitted cell-killing curve with a large enough effect; inconclusive = small, poorly fitted or top-dose-only effect, or effect the other way; inactive = flat fitted curve, though single readings scatter.

What was measured:
Test in all cases: Primary qHTS to identify gynecologic anti-cancer compounds using libraries of approved drugs and bioactive compounds (AID 1345084); also: nearly all actives have a fitted effect of over 55% in size
C33A = details: Gynecologic cancer cell panel viability, ATPlite luminescence, 48 h; series mostly up to 57.5 µM
Summary of the method: (§1)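 Cell viability after 48 h drug treatment, ATPlite luminescence readout; five doses.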

CAOV3 = details: Gynecologic cancer cell panel viability, ATPlite luminescence, 48 h; series mostly up to 57.5 µM
Summary of the method: as §1

CASKI = details: Gynecologic cancer cell panel viability, ATPlite luminescence, 48 h; series mostly up to 57.5 µM
Summary of the method: as §1

Es-2 = details: Gynecologic cancer cell panel viability, ATPlite luminescence, 48 h; series mostly up to 57.5 µM
Summary of the method: as §1

HeLa = details: Gynecologic cancer cell panel viability, ATPlite luminescence, 48 h; series mostly up to 57.5 µM
Summary of the method: as §1

Hek293T = details: Gynecologic cancer cell panel viability, ATPlite luminescence, 48 h, control line for the selectivity index; series mostly up to 57.5 µM
Summary of the method: as §1

JEG-3 = details: Gynecologic cancer cell panel viability, ATPlite luminescence, 48 h; series mostly up to 57.5 µM
Summary of the method: as §1

OV90 = details: Gynecologic cancer cell panel viability, ATPlite luminescence, 48 h; series mostly up to 57.5 µM
Summary of the method: as §1

PA-1 = details: Gynecologic cancer cell panel viability, ATPlite luminescence, 48 h; series mostly up to 57.5 µM
Summary of the method: as §1

SKOV3 = details: Gynecologic cancer cell panel viability, ATPlite luminescence, 48 h; series mostly up to 57.5 µM
Summary of the method: as §1

Tov-21-G = details: Gynecologic cancer cell panel viability, ATPlite luminescence, 48 h; series mostly up to 57.5 µM
Summary of the method: as §1

Tov112D = details: Gynecologic cancer cell panel viability, ATPlite luminescence, 48 h; series mostly up to 57.5 µM
Summary of the method: as §1
% is scaled to controls: 0 for no effect and ±100 for the full control effect.

OCC1OC(Oc2cc(O)c3c(c2)OC(c2ccc(O)cc2)C(O)C3)C(O)C1O (stereo not drawn)
inactive: Potency (C33A) | Potency (CAOV3) | Potency (CASKI) | Potency (Es-2) | Potency (HeLa) | Potency (Hek293T) | Potency (JEG-3) | Potency (OV90) | Potency (PA-1) | Potency (SKOV3) | Potency (Tov-21-G) | Potency (Tov112D)

CC1=C2C(=O)C=C(CO)[C@@H]2[C@H]2OC(=O)[C@H](C)[C@@H]2[C@@H](O)C1
inactive: Potency (C33A) | Potency (CAOV3) | Potency (CASKI) | Potency (Es-2) | Potency (HeLa) | Potency (Hek293T) | Potency (JEG-3) | Potency (OV90) | Potency (PA-1) | Potency (SKOV3) | Potency (Tov-21-G) | Potency (Tov112D)

C[C@@H]1C/C=C/C=C\C=C\C=C\[C@H](O[C@@H]2O[C@H](C)[C@@H](O)[C@H](N)[C@@H]2O)C[C@@H]2O[C@](O)(C[C@@H](O)C[C@H]3O[C@@H]3/C=C/C(=O)O1)C[C@H](O)[C@H]2C(=O)O
inactive: Potency (C33A) | Potency (CAOV3) | Potency (CASKI) | Potency (Es-2) | Potency (HeLa) | Potency (Hek293T) | Potency (JEG-3) | Potency (OV90) | Potency (PA-1) | Potency (SKOV3) | Potency (Tov-21-G) | Potency (Tov112D)

COc1cc(C2Oc3c(OC)cc(/C=C/C(=O)OC[C@H]4O[C@@H](OC(C)(C)C(=O)O)[C@H](O)[C@@H](O)[C@@H]4O)cc3C2CO)ccc1O (stereo partly drawn)
inactive: Potency (C33A) | Potency (CAOV3) | Potency (CASKI) | Potency (Es-2) | Potency (HeLa) | Potency (Hek293T) | Potency (JEG-3) | Potency (OV90) | Potency (PA-1) | Potency (SKOV3) | Potency (Tov-21-G) | Potency (Tov112D)

CC(O)(CC(=O)O)CC(=O)O[C@@H]1[C@@H](O)[C@H](OCCc2ccccc2)O[C@H](CO)[C@H]1O (stereo partly drawn)
inactive: Potency (C33A) | Potency (CAOV3) | Potency (CASKI) | Potency (Es-2) | Potency (HeLa) | Potency (Hek293T) | Potency (JEG-3) | Potency (OV90) | Potency (PA-1) | Potency (SKOV3) | Potency (Tov-21-G) | Potency (Tov112D)

C=CC(C)(O)CC/C=C(\C)C(=O)OC1CC2(C(=O)O)CCC3(C)C(=CCC4C5(C)CCC(OC6OC(COC7OCC(O)C(O)C7O)C(O)C(OC7OCC(O)C(O)C7O)C6OC6OC(CO)C(O)C(O)C6OC6OCC(O)C(O)C6O)C(C)(C)C5CCC43C)C2CC1(C)C (stereo not drawn)
inactive: activity change, negative = cytotoxicity (C33A) 0.0336% [at 6.55 µM] | activity change, negative = cytotoxicity (CAOV3) 2.82% [at 6.55 µM] | activity change, negative = cytotoxicity (CASKI) 0.559% [at 6.55 µM] | activity change, negative = cytotoxicity (Es-2) 6.29% [at 6.55 µM] | activity change, negative = cytotoxicity (HeLa) 13.4% [at 6.55 µM] | activity change, negative = cytotoxicity (Hek293T) -1.17% [at 6.55 µM] | activity change, negative = cytotoxicity (JEG-3) -1.3% [at 6.55 µM] | activity change, negative = cytotoxicity (OV90) 0.467% [at 6.55 µM] | activity change, negative = cytotoxicity (PA-1) 9.33% [at 6.55 µM] | activity change, negative = cytotoxicity (SKOV3) -0.175% [at 6.55 µM] | activity change, negative = cytotoxicity (Tov-21-G) 1.97% [at 6.55 µM] | activity change, negative = cytotoxicity (Tov112D) 4.31% [at 6.55 µM]

C[C@@H]1C[C@H](O[C@@H]2O[C@H](CO[C@@H]3OC[C@](O)(CO)[C@H]3O)[C@@H](O)[C@H](O)[C@H]2O)CC(C)(C)[C@H]1/C=C/[C@@H](C)O
inactive: Potency (C33A) | Potency (CAOV3) | Potency (CASKI) | Potency (Es-2) | Potency (HeLa) | Potency (Hek293T) | Potency (JEG-3) | Potency (OV90) | Potency (PA-1) | Potency (SKOV3) | Potency (Tov-21-G) | Potency (Tov112D)

OC[C@H]1O[C@@H](OC(CCCCc2ccc(O)cc2)CCc2ccc(O)cc2)[C@H](O[C@@H]2OC[C@](O)(CO)[C@H]2O)[C@@H](O)[C@@H]1O (stereo partly drawn)
inactive: Potency (C33A) | Potency (CAOV3) | Potency (CASKI) | Potency (Es-2) | Potency (HeLa) | Potency (Hek293T) | Potency (JEG-3) | Potency (OV90) | Potency (PA-1) | Potency (SKOV3) | Potency (Tov-21-G) | Potency (Tov112D)

CCOC(=O)[C@H](CCc1ccccc1)CC1(C(=O)N[C@H]2CCc3ccccc3N(CC(=O)O)C2=O)CCCC1
inactive: Potency (C33A) | Potency (CAOV3) | Potency (CASKI) | Potency (Es-2) | Potency (HeLa) | Potency (Hek293T) | Potency (JEG-3) | Potency (OV90) | Potency (PA-1) | Potency (SKOV3) | Potency (Tov-21-G) | Potency (Tov112D)

C/C(=C/CO)CC[C@@H]1[C@@]2(C)CCC[C@](C)(C(=O)O)C2CC[C@@]1(C)O (stereo partly drawn)
inactive: Potency (C33A) | Potency (CAOV3) | Potency (CASKI) | Potency (Es-2) | Potency (HeLa) | Potency (Hek293T) | Potency (JEG-3) | Potency (OV90) | Potency (PA-1) | Potency (SKOV3) | Potency (Tov-21-G) | Potency (Tov112D)

CC(=O)C1CCC2(C)C3=C(CCC12C)C1(C)CCC(=O)C(C)(C)C1CC3 (stereo not drawn)
inactive: Potency (C33A) | Potency (CAOV3) | Potency (CASKI) | Potency (Es-2) | Potency (HeLa) | Potency (Hek293T) | Potency (JEG-3) | Potency (OV90) | Potency (PA-1) | Potency (SKOV3) | Potency (Tov-21-G) | Potency (Tov112D)

CC(C)CC(=O)n1cc(C(N)=O)c(=O)cc1C(O)c1ccccc1 (stereo not drawn)
inactive: Potency (C33A) | Potency (CAOV3) | Potency (CASKI) | Potency (Es-2) | Potency (HeLa) | Potency (Hek293T) | Potency (JEG-3) | Potency (OV90) | Potency (PA-1) | Potency (SKOV3) | Potency (Tov-21-G) | Potency (Tov112D)

O=C(O)CCc1cccc(O[C@@H]2O[C@H](CO)[C@@H](O)[C@H](O)[C@H]2O)c1O
inactive: Potency (C33A) | Potency (CAOV3) | Potency (CASKI) | Potency (Es-2) | Potency (HeLa) | Potency (Hek293T) | Potency (JEG-3) | Potency (OV90) | Potency (PA-1) | Potency (SKOV3) | Potency (Tov-21-G) | Potency (Tov112D)

CC1(C)CC[C@]2(C(=O)O)CC[C@]3(C)C(=CCC4[C@@]5(C)CC[C@H](O[C@@H]6O[C@H](C(=O)O)[C@@H](O)[C@H](O)[C@H]6O)C(C)(CO)C5CC[C@]43C)C2C1 (stereo partly drawn)
inactive: Potency (C33A) | Potency (CAOV3) | Potency (CASKI) | Potency (Es-2) | Potency (HeLa) | Potency (Hek293T) | Potency (JEG-3) | Potency (OV90) | Potency (PA-1) | Potency (SKOV3) | Potency (Tov-21-G) | Potency (Tov112D)
